Assay results from PubChem BioAssay AID651642 (Sanford-Burnham Center for Chemical Genomics, 2012).
Values without a mark were called inactive. The source made the active and inactive calls.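 Rule for the calls: active = average half-effect concentration of 10 µM or less in every one of the four cell panels; inactive = the rest.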

What follows are compounds tested on HL-1 (assay: cardiomyocyte survival under oxidative or metabolic stress – cell-based, panel, H9c2 and HL-1, H2O2, 2-deoxyglucose, ATP luminescence, SAR follow-up (AID 651642;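 for activity: plate controls were H2O2 plus DMSO for no effect and cells kept without H2O2 for full effect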)). Details: H9c2/HL-1 cardiomyocyte H2O2 oxidative damage, mean of runs; activity: with H2O2, at 0.154 µM; outcome: with H2O2.

| SMILES | activity | outcome |
| --- | --- | --- |
| CCOC(=O)c1cccc(NC(=O)CNC(=O)c2cc(-c3cc(OC)c(OC)c(OC)c3)nc3ccccc23)c1 | -0.899% |  |
| CCOC(=O)c1cccc(NC(=O)c2cc(-c3cc(OC)c(OC)c(OC)c3)nc3ccc(Br)cc23)c1 | 0.456% |  |
| COc1ccc2c(c1OC)C(=O)N1c3ccccc3C(=O)N(Cc3ccncc3)C21 (configuration not stated) | 0.0397% |  |
| COc1cc(-c2cc(C(=O)Nc3cccc(C(C)=O)c3)c3ccccc3n2)cc(OC)c1OC | -1.02% (active) |  |
| COc1ccc2c(c1OC)C(=O)N1c3ccccc3C(=O)N(Cc3c(Cl)cccc3Cl)C21 (configuration not stated) | 2.81% |  |
| COc1cc(-c2cc(C(=O)NCC(=O)Nc3cccc(C(C)=O)c3)c3cccc(Cl)c3n2)cc(OC)c1OC | 8.31% |  |
| COc1cc(-c2cc(C(=O)Nc3cccc(C(=O)Nc4ccccc4)c3)c3ccccc3n2)cc(OC)c1OC | -3.29% |  |
| COc1cc(-c2cc(C(=O)Nc3cccc(-c4nn[nH]n4)c3)c3ccccc3n2)cc(OC)c1OC | -2.86% |  |
| COc1cc(-c2cc(C(=O)NCC(=O)Nc3ccc(C(C)=O)cc3)c3ccccc3n2)cc(OC)c1OC | 0.684% |  |
| COc1cc(-c2cc(C(=O)Nc3cccc(C(=O)O)c3)c3ccccc3n2)cc(OC)c1OC | 1.9% |  |
| CCOC(=O)c1cccc(NC(=O)CNC(=O)c2cc(-c3cc(OC)c(OC)c(OC)c3)nc3ccc(F)cc23)c1 | 2.27% (active) |  |
| COc1ccc(NC(=O)CNC(=O)c2cc(-c3cc(OC)c(OC)c(OC)c3)nc3ccccc23)cc1 | 3.9% (active) |  |
| CCNC(=O)c1cccc(NC(=O)c2cc(-c3cc(OC)c(OC)c(OC)c3)nc3ccccc23)c1 | -0.0361% (active) |  |
| COc1ccc2nc(-c3cc(OC)c(OC)c(OC)c3)cc(C(=O)NCC(=O)Nc3cccc(C(C)=O)c3)c2c1 | -0.983% (active) |  |
| COc1ccc2c(c1OC)C(=O)N1c3ccccc3C(=O)N(Cc3cccc(Cl)c3Cl)C21 (configuration not stated) | 4.4% |  |
| COc1ccc2c(c1OC)C(=O)N1c3ccccc3C(=O)N(Cc3ccc(F)cc3)C21 (configuration not stated) | -2.95% |  |

| SMILES | activity | outcome |
| --- | --- | --- |
| CCOC(=O)c1cccc(NC(=O)CNC(=O)c2cc(-c3cc(OC)c(OC)c(OC)c3)nc3ccc(C)cc23)c1 | -1.48% (active) |  |
| COc1ccc2nc(-c3cc(OC)c(OC)c(OC)c3)cc(C(=O)Nc3cccc(C(C)=O)c3)c2c1 |  | inactive |
| COc1cc(-c2cc(C(=O)Nc3cccc(C(C)=O)c3)c3cc(Br)ccc3n2)cc(OC)c1OC | 1.55% |  |
| COc1ccc2c(c1OC)C(=O)N1c3ccccc3C(=O)N(Cc3cccc(F)c3)C21 (configuration not stated) | 0.0397% |  |
| COc1ccc2c(c1OC)C(=O)N1c3ccccc3C(=O)N(Cc3ccccc3F)C21 (configuration not stated) | 4.24% |  |
| CCOC(=O)c1cccc(NC(=O)CNC(=O)c2cc(-c3cc(OC)c(OC)c(OC)c3)nc3ccc(Br)cc23)c1 | -0.604% (active) |  |
| CCOC(=O)c1ccc(NC(=O)c2cc(-c3cc(OC)c(OC)c(OC)c3)nc3ccccc23)cc1 | 0.646% |  |
| COc1ccc2c(c1OC)C(=O)N1c3ccccc3C(=O)N(Cc3cccc(Br)c3)C21 (configuration not stated) | 0.759% |  |
| COc1cccc(CNC(=O)CNC(=O)c2cc(-c3cc(OC)c(OC)c(OC)c3)nc3ccccc23)c1 | -2.04% |  |
| COc1ccc2c(c1OC)C(=O)N1c3ccccc3C(=O)N(Cc3ccccn3)C21 (configuration not stated) | 1.21% |  |
| COc1cc(-c2cc(C(=O)NCC(=O)O)c3ccccc3n2)cc(OC)c1OC | -0.263% |  |
| COc1ccc2c(c1OC)C(=O)N1c3ccccc3C(=O)N(Cc3cccc(C)c3)C21 (configuration not stated) | -2.16% |  |
| COC(=O)CNC(=O)c1cc(-c2cc(OC)c(OC)c(OC)c2)nc2ccccc12 | -2.8% |  |
| COc1cc(-c2cc(C(=O)Nc3cccc(C(C)=O)c3)c3cccc(Cl)c3n2)cc(OC)c1OC | -3.22% |  |
| CCOC(=O)c1cccc(NC(=O)c2cc(-c3cc(OC)c(OC)c(OC)c3)nc3ccc(C)cc23)c1 | 4.25% |  |
| COc1ccccc1CN1C(=O)c2ccccc2N2C(=O)c3c(ccc(OC)c3OC)C12 (configuration not stated) | 1.25% |  |
